Inhibition data for six compounds are collected here from ChEMBL document CHEMBL1961873, “Compounds: GSK PKIS; Assays: Nanosyn kinase panel” (2012).

The target in experiment [1] is RAC-alpha serine/threonine-protein kinase (Homo sapiens) (UniProt P31749). Conditions: at 0.1 µM.
For experiment [2] the target is unchanged. Conditions: at 1 µM.
The target of experiment [3] is RAC-beta serine/threonine-protein kinase (Homo sapiens) (UniProt P31751). The conditions noted are these: at 0.1 µM.
For experiment [4] the target is unchanged. Conditions: at 1 µM.
In experiment [5] the target is RAC-gamma serine/threonine-protein kinase (Homo sapiens) (UniProt Q9Y243). The conditions noted are these: at 0.1 µM.
For experiment [6] the target is unchanged. Conditions: at 1 µM.
The target of experiment [7] is G protein-coupled receptor kinase 6 (Homo sapiens) (UniProt P43250). Conditions: at 0.1 µM.
The target is the same in experiment [8]. Conditions: at 1 µM.
Experiment [9] addresses T1, Rhodopsin kinase GRK7 (Homo sapiens) (UniProt Q8WTQ7).
T1 sequence (whole entry): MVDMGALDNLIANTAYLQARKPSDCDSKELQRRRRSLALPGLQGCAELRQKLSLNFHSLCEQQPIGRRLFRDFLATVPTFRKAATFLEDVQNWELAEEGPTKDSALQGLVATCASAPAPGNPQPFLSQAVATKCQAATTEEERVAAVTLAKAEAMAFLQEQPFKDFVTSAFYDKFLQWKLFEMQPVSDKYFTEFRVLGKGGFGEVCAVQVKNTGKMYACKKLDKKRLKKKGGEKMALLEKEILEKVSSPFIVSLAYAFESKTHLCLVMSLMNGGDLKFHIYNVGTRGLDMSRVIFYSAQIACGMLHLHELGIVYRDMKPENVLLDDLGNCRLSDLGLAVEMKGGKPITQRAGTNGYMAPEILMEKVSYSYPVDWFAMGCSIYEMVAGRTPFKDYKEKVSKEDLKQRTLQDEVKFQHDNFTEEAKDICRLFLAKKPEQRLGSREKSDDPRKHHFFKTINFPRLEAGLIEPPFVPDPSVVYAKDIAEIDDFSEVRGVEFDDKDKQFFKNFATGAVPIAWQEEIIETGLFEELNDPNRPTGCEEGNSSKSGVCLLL
Conditions: at 0.1 µM.

Experiment [10] deals with T1, Rhodopsin kinase GRK7 (Homo sapiens). The conditions noted are these: at 1 µM.
In experiment [11] the target is Serine/threonine-protein kinase MRCK alpha (Homo sapiens) (UniProt Q5VT25). Conditions: at 0.1 µM.
Experiment [12] has the same target. The conditions noted are these: at 1 µM.
Experiment [13] has as its target Serine/threonine-protein kinase MRCK beta (Homo sapiens) (UniProt Q9Y5S2). Conditions: at 0.1 µM.
For experiment [14] the target is unchanged. The conditions noted are these: at 1 µM.
Experiment [15] addresses Ribosomal protein S6 kinase alpha-5 (Homo sapiens) (UniProt O75582). Conditions: at 0.1 µM.
For experiment [16] the target is unchanged. The conditions noted are these: at 1 µM.
The target of experiment [17] is Ribosomal protein S6 kinase alpha-4 (Homo sapiens) (UniProt O75676). Conditions: at 0.1 µM.
Experiment [18] shares this target. The conditions noted are these: at 1 µM.
The target of experiment [19] is Ribosomal protein S6 kinase beta-1 (Homo sapiens) (UniProt P23443). The conditions noted are these: at 0.1 µM.
For experiment [20] the target is unchanged. The conditions noted are these: at 1 µM.

One may read the inhibition as the relative decrease from the control value, in per cent.

Chain of Ribosomal protein S6 kinase beta-1 (Homo sapiens) (P23443 whole entry, looked up): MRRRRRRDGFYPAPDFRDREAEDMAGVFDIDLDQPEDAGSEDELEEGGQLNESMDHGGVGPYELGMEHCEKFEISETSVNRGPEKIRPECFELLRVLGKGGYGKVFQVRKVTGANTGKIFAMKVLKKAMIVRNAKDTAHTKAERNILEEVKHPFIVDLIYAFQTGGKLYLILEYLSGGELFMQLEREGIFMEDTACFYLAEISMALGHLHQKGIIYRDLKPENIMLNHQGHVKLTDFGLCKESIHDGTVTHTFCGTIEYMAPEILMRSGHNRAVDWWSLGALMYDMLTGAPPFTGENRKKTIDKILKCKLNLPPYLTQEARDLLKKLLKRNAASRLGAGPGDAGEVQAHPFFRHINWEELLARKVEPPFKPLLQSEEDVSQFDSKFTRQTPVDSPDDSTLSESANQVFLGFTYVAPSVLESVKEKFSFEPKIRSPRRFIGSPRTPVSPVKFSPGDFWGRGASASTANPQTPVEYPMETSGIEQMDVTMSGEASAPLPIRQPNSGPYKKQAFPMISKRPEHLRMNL
Chain of RAC-gamma serine/threonine-protein kinase (Homo sapiens) (Q9Y243 whole entry): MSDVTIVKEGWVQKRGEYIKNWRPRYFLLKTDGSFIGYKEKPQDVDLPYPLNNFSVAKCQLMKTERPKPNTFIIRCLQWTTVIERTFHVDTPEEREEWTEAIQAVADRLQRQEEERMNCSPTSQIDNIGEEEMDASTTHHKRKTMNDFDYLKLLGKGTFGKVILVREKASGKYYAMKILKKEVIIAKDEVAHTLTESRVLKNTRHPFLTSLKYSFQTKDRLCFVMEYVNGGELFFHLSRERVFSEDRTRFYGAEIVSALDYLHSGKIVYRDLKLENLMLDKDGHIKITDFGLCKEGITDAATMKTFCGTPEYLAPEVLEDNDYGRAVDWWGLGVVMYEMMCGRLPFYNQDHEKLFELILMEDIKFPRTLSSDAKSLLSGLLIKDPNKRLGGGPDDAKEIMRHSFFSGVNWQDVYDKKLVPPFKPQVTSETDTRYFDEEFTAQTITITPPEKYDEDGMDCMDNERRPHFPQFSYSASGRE
Chain of Ribosomal protein S6 kinase alpha-5 (Homo sapiens) (O75582 whole entry, looked up): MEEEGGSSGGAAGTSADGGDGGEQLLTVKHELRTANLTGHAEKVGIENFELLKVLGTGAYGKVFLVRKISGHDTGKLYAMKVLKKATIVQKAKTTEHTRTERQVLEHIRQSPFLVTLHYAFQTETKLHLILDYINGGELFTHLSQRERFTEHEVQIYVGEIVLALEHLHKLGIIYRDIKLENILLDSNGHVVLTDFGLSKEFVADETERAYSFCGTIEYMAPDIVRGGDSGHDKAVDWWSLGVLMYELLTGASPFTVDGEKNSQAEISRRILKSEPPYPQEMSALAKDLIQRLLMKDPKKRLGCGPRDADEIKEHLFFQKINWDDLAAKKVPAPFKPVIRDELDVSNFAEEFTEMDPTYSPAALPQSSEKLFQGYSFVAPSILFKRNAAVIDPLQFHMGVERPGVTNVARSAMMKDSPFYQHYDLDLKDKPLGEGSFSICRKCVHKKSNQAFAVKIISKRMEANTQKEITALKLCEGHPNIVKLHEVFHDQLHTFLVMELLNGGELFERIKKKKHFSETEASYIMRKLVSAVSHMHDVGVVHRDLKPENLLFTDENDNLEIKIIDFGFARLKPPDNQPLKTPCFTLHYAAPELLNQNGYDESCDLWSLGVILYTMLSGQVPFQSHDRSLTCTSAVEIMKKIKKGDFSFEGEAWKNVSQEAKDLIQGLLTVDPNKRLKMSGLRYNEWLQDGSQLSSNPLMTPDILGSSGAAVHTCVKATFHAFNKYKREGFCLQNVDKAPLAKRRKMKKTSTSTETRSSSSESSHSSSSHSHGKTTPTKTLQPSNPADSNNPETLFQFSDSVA
Chain of Serine/threonine-protein kinase MRCK alpha (Homo sapiens) (Q5VT25 whole entry): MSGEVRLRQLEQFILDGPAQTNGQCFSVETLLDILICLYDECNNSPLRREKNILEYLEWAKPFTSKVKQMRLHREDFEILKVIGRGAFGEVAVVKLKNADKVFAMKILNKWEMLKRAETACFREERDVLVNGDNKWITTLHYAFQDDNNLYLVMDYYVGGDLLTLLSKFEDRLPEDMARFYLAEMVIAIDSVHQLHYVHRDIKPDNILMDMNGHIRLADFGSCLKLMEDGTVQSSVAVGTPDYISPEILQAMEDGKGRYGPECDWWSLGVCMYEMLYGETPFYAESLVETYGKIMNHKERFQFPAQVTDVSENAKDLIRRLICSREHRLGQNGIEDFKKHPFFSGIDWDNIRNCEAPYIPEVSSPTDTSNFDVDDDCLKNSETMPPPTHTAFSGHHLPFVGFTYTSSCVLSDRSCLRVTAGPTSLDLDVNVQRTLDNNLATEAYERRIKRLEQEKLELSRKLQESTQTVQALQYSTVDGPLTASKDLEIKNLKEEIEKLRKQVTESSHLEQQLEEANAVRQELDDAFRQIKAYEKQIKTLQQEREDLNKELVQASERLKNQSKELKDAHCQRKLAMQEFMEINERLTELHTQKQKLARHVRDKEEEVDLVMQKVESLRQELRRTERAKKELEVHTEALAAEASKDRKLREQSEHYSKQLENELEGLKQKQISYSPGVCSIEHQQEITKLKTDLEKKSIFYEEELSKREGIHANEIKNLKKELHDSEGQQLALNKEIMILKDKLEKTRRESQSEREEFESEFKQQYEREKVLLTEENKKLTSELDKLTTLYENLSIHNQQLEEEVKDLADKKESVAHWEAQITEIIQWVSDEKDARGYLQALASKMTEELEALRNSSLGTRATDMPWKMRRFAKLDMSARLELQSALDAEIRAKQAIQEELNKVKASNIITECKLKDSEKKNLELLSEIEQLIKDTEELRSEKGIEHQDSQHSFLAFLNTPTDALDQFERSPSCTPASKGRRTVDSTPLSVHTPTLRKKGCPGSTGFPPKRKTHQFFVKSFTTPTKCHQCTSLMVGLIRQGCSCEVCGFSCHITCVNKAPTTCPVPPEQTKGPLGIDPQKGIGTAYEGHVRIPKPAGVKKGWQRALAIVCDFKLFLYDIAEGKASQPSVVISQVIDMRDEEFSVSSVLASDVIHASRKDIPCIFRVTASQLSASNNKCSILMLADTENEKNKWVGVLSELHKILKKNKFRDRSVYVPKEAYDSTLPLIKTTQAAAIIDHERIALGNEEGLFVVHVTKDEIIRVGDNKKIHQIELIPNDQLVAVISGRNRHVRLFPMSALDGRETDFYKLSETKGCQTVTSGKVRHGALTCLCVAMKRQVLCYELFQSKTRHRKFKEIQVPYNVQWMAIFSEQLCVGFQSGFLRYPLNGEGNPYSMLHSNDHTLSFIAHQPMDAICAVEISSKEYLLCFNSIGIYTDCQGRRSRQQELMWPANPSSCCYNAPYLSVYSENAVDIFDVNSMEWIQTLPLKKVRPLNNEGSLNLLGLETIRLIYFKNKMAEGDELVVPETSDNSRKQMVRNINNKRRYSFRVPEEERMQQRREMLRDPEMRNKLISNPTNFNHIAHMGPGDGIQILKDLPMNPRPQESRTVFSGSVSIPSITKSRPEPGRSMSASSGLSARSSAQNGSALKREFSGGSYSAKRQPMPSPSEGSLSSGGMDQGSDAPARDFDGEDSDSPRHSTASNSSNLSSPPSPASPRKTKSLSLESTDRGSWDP
Chain of G protein-coupled receptor kinase 6 (Homo sapiens) (P43250 whole entry, looked up): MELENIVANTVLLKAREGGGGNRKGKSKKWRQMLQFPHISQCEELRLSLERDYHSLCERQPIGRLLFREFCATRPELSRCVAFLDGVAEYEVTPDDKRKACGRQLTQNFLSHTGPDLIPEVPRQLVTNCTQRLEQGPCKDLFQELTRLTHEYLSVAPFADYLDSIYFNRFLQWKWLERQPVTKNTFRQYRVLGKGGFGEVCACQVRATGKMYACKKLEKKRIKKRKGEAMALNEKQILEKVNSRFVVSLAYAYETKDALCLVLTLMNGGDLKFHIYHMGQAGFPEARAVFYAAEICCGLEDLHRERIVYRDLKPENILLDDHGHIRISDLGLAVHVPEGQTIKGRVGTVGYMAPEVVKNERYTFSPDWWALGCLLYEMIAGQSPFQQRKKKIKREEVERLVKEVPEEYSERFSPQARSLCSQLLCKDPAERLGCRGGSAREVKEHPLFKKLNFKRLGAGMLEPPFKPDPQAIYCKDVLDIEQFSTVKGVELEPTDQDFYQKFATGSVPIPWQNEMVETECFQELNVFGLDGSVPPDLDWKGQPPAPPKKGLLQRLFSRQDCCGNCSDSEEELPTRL
Chain of RAC-alpha serine/threonine-protein kinase (Homo sapiens) (P31749 whole entry): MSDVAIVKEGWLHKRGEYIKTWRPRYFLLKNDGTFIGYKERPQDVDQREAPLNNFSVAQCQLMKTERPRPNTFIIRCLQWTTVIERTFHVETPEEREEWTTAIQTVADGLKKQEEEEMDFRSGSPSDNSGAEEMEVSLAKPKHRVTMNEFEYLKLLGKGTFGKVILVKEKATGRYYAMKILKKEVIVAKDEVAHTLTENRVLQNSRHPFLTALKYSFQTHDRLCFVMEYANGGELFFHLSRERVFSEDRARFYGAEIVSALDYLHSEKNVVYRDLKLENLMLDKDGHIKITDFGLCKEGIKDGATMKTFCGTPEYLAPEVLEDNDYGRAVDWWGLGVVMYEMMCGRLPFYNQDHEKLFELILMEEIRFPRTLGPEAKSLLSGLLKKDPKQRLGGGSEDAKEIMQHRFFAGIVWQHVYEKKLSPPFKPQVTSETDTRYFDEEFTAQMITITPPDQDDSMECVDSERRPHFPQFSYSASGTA
Chain of RAC-beta serine/threonine-protein kinase (Homo sapiens) (P31751 whole entry): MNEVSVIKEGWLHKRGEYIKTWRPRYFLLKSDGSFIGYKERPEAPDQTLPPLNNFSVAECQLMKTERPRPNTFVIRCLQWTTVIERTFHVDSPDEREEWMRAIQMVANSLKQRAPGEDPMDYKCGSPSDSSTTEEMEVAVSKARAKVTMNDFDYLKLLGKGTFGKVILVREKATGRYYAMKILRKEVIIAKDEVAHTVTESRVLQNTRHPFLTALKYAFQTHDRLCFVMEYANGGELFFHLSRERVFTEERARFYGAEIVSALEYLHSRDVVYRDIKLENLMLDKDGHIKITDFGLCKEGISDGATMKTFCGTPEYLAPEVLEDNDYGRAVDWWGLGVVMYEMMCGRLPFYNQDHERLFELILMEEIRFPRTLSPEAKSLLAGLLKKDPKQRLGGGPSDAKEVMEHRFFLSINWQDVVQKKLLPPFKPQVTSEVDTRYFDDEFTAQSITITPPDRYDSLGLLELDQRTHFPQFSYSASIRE

Turning to `FC(F)(F)c1cccc(-c2nn3ncccc3c2-c2ccnc(Nc3ccc4c(c3)OCCO4)n2)c1`, the inhibition in experiment [1] was 0.59%; in experiment [2], 1.44%; in [3], 2.75%; in experiment [4], 1.12%; in [5], 1.47%; in experiment [6], 0.72%. Moreover, the inhibition was -1.22% in experiment [7]; -2.46% in experiment [8]; 1.8% in experiment [9]; 1.11% in experiment [10]; 0.13% in experiment [11]; 0.81% in [12]. In addition, the inhibition in experiment [13] is -0.8%; in experiment [14] it was 1.29%; in experiment [15], 1.59%; in experiment [16], 1.24%; in experiment [17] it was 0.3%; in experiment [18], 3.51%. In addition, the results for the inhibition in experiment [19] and in [20] were 1.22% and -0.48%, respectively.

For `COc1cc(N2CCN(C(C)C)CC2)ccc1Nc1nc(Nc2ccc(F)cc2C(N)=O)c2cc[nH]c2n1`, the inhibition in experiment [1] is 0.91%; in [2] it was 2.86%; in experiment [3], 1.62%; in experiment [4], 3.68%; in experiment [5], 1.62%; in experiment [6], 4.8%. Further, the inhibition in experiment [7] came out at 3.9%; in [8], 14.3%; in experiment [9], 5.3%; in experiment [10], 10.1%; in experiment [11] it was 9.71%; in experiment [12] it was 20%. For the same compound, the inhibition came to 1.18% in experiment [13]; 16.4% in experiment [14]; 1.85% in experiment [15]; 6.61% in experiment [16]; 1.8% in experiment [17]; 7.26% in experiment [18]. Moreover, the results for the inhibition in experiment [19] and in experiment [20] were 1.81% and 5.41%, respectively.

Consider `Nc1nc(-c2ccc(F)cc2)c(-c2ccc3ncccc3n2)s1`, for which the inhibition came to 0.67% in experiment [1]; 1.34% in experiment [2]; 2.24% in experiment [3]; 2.19% in [4]; 5.53% in experiment [5]; 1.9% in [6]. Further, the inhibition in experiment [7] was 5.89%; in experiment [8], 5.57%; in experiment [9] it was 6.78%; in [10], 7.94%; in experiment [11], -0.11%; in experiment [12], 3.87%. The inhibition was determined as 0.89% in [13]; 0.94% in [14]; 3.54% in experiment [15]; 3.83% in experiment [16]; 3.18% in experiment [17]; 4.49% in [18]. Besides, the inhibition was 2.53% in [19] and 2.7% in experiment [20].

As to `NC(=O)c1sc(-n2cnc3ccc(C(F)(F)F)cc32)cc1OCc1ccccc1Br`, the inhibition stood at 0.43% in [1]; 0.68% in experiment [2]; 2.44% in experiment [3]; 2.18% in experiment [4]; 0.75% in experiment [5]; 1.39% in [6]. Also, the inhibition was 5.91% in [7]; 9.67% in experiment [8]; 4.43% in experiment [9]; 14.5% in experiment [10]; -0.03% in [11]; 1.97% in experiment [12]. Also, the inhibition was determined as 0.62% in [13]; 3.16% in [14]; 4.33% in [15]; 4.75% in [16]; 3.18% in experiment [17]; 5.34% in experiment [18]. Further, the inhibition in experiment [19] is 1.25%; in [20] it was 2.28%.

`Fc1ccc(-c2nn3ccccc3c2-c2ccncc2)cc1`: the inhibition in [1] amounted to 0.06%; in [2] it was 1.28%; in [3] it was 0.35%; in experiment [4] it was 1.43%; in [5], 1.01%; in experiment [6], 4.38%. Besides, the inhibition was 0.75% in experiment [7]; -0.76% in experiment [8]; 0.65% in [9]; 3.13% in [10]; 1.08% in experiment [11]; 3.93% in [12]. In addition, the inhibition in [13] is 1.99%; in [14], 4.92%; in experiment [15], 4.62%; in experiment [16], 5.97%; in experiment [17], 5.06%; in [18] it was 6.2%. Further, the inhibition in experiment [19] was determined as 1.21%; in experiment [20] it was 2.15%.

Consider `CCn1c(-c2nonc2N)nc2c(C#CC(C)(C)O)ncc(OC3CCNCC3)c21`, for which the inhibition was 70.1% in experiment [1]; 92.8% in experiment [2]; 85.2% in experiment [3]; 95.5% in experiment [4]; 74.7% in [5]; 94.2% in experiment [6]. Moreover, the inhibition was found to be 4.09% in [7]; 7.13% in experiment [8]; 7.74% in [9]; 17% in [10]; 8.47% in experiment [11]; 33.8% in experiment [12]. Moreover, the inhibition was found to be 2.8% in experiment [13]; 22.5% in experiment [14]; 2.46% in experiment [15]; 11.8% in [16]; 3.66% in [17]; 14.9% in [18]. The inhibition was determined as 4.92% in experiment [19] and 26.5% in experiment [20].
